Shown are actives, neighbours in structure and some others; about 2.8% of the full set was active somewhere.
GALC G270D act: A Novel Cell-Based Assay to Identify Small Molecules for B -Galactocerebrosidase; P54803; 145M-Twi-hGALC-G270D cells (Twitcher mouse brain line with human GALC G270D), HMU-beta-Gal fluorescence, 48 h; Potency, µM (top dose mostly 57.5 µM), usual class: activators; 0.1% of 45,000 active; AID 1159614, 2016; also: potency is read from the fitted curve at half-maximal effect; 0% is about no effect; nearly all actives have a fitted effect of over 65% in size
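Brain-derived Twitcher mouse 145M-Twi cells stably expressing human GALC-G270D or wild-type GALC, treated live, then residual GALC activity read by fluorescence of HMU-b-Gal substrate (0.1 mM final) in citrate-phosphate buffer pH 5.2 with sodium taurocholate. Signal increase indicates enhancement.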
PMP22 txn: Cell-based coincidence reporter assay to measure PMP22 gene transcription in S16 Pmp22-F2sN cells - Primary screen; AID 1508649, 2021; Potency, µM (top dose mostly 57.5 µM), without a hit: at the highest dose activity change, negative = inhibition, actives largely listed as inhibitors; 2% of 43,000 active; S16 Pmp22-F2sN Schwann cells, FLuc/NLuc coincidence luminescence, 24 h; active = clear falling dose curves in both reporters; inconclusive = both reporters move, but less clearly or upward; inactive = either reporter flat; the % is the NLuc reporter signal; also: potency is read from the fitted curve at half-maximal effect; % is scaled to controls: 0 for no effect and ±100 for the full control effect
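S16(c9) Schwann cells with FLuc/NLuc coincidence reporter in the Pmp22 3' UTR; compounds pin-transferred, 24 h at 37C. Dual-luciferase read: FLuc first, then NLuc after Stop&Glo, each 10 min at room temperature.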
S16 F2sN tox: Cell viability qHTS assay in S16 Pmp22-F2sN cells. Potency, µM (highest dose often 57.5 µM), inactives show at the top dose activity change, negative = cytotoxicity, most hits filed as cytotoxic. 0.48% of 43,000 active. S16 Pmp22-F2sN Schwann cells (luciferase reporters placed in the Pmp22 gene) viability, CellTiter-Glo, 24 h. AID 1508642, 2021; also: potency is read from the fitted curve at half-maximal effect; % is scaled to controls: 0 for no effect and ±100 for the full control effect; nearly all actives have a fitted effect of over 65% in size
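Rat S16 Schwann reporter line, 24 h treatment with library compounds delivered at 23 nL per well. Cell viability by CellTiter-Glo luminescence.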
mTORC1 inh: Acumen qHTS Assay for Inhibitors of the mTORC1 Signaling Pathway in MEF (Tsc2-/-, p53-/-) Cells: Sytravon. Tsc2-/- p53-/- MEF, phospho-rpS6 immunofluorescence/PI, 24 h. Potency, µM (top dose mostly 38.3 µM), without a hit: at the highest dose activity change, negative = inhibition, usual class: inhibitors. 0.78% of 44,000 active;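 also: potency is read from the fitted curve at half-maximal effect; plate controls were DMSO for no effect and rapamycin for full effect; nearly all actives have a fitted effect of over 50% in size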
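Cell-based qHTS: Tsc2-/- p53-/- MEF, 24 h cpd, 37 °C; fix/perm, anti-phospho-S6 Alexa-488 + PI; Acumen 488 nm scan; pS6/PI ratio, % positive cells; rapamycin 7.5 nM = inhibition ref; PI count = viability.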
NLuc sat counter: Biochemical NLuc saturation counterscreen for small molecule modulators of PMP22 gene expression - Nano-Glo assay; shares compounds with PMP22 txn; Secreted NLuc enzyme (filtered S16 cell medium), Nano-Glo luminescence; Potency, µM (series often up to 57.5 µM), for the others: top-dose activity change, negative = inhibition, actives largely listed as inhibitors; 4% of 690 active; AID 1508638, 2021; also: potency is read from the fitted curve at half-maximal effect; % is scaled to controls: 0 for no effect and ±100 for the full control effect
NLuc Km counter: Biochemical coelenterazine-based NLuc counterscreen for small molecule modulators of PMP22 gene expression - Km assay; Potency, µM (titrated, usually from 57.5 µM), inactives show top-dose activity change, negative = inhibition, most hits filed as inhibitors; shares compounds with PMP22 txn; 5% of 690 active; secreted NLuc enzyme, coelenterazine luminescence, Km conditions; also: potency is read from the fitted curve at half-maximal effect; % is scaled to controls: 0 for no effect and ±100 for the full control effect
FLuc ctr PMP22: Biochemical FLuc counterscreen for small molecule modulators of PMP22 gene expression. shares compounds with PMP22 txn. purified P. pyralis FLuc, luminescence, 10 min. Potency, µM (series often up to 57.5 µM), without a hit: at the highest dose activity, negative = inhibition, most hits filed as inhibitors. 690 tested, under 10 active. AID 1508640, 2021; also: % of control where 0% means no effect
Target sequence (P08659 whole entry, looked up): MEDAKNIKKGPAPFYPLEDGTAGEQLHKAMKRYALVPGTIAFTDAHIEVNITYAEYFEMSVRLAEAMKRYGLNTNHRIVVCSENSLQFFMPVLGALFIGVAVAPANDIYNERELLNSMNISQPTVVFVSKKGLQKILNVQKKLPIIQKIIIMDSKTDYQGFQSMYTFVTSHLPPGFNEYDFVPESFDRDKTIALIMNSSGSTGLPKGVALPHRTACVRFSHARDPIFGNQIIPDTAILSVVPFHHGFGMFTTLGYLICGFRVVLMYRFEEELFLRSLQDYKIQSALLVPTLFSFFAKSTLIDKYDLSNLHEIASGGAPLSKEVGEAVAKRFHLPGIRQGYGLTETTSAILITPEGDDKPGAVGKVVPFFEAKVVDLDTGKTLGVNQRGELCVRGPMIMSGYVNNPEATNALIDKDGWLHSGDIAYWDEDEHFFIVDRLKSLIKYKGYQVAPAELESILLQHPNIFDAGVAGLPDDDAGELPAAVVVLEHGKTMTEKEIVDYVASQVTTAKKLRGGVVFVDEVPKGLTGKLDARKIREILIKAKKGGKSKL
S16 viab conf: Cell viability qHTS assay in S16 Pmp22-F2sN cells - Confirmatory screen; Potency, µM (series often up to 57.5 µM), without a hit: at the highest dose activity change, negative = viability loss, hits mostly cytotoxic; AID 1508641, 2021; S16 Schwann cells viability, CellTiter-Glo ATP luminescence, 24 h; 7% of 690 active; shares compounds with PMP22 txn; also: potency is read from the fitted curve at half-maximal effect; % is scaled to controls: 0 for no effect and ±100 for the full control effect
PMP22 txn conf: Cell-based coincidence reporter assay to measure PMP22 gene transcription in S16 Pmp22-F2sN cells - Confirmatory screen; S16 Schwann cells Pmp22-F2sN, dual luciferase, 24 h; Potency, µM (titrated, usually from 57.5 µM), without a hit: at the highest dose activity change, negative = inhibition, most hits filed as inhibitors; AID 1508646, 2021; shares compounds with PMP22 txn; 22% of 690 active; active = clear falling dose curves in both reporters; inconclusive = both reporters move, but less clearly or upward; inactive = either reporter flat; the % is the FLuc reporter signal; also: potency is read from the fitted curve at half-maximal effect
PMP22 prot conf: Cell-based HiBiT reporter assay to measure PMP22 protein expression in S16 Pmp22-HiBiT cells - Confirmatory screen. 95 tested, under 10 active. S16 Schwann cells Pmp22-HiBiT, luminescence, 48 h. shares compounds with PMP22 txn. AID 1508647, 2021. Potency, µM (highest dose often 27.9 µM), for inactives: top-dose activity change, negative = inhibition, most hits filed as inhibitors
Target sequence (P25094 whole entry, looked up): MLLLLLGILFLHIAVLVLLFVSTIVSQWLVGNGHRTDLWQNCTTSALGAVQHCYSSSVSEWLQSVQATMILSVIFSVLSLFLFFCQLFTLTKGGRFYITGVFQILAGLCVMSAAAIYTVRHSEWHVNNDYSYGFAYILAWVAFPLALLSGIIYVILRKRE
Starred values were filed as active, the others as inactive; i = inactive; ? = inconclusive; · = no result shown. Unless noted, calls follow the shape of the dose curve; as a rule, active = well fitted curve in the direction sought with a large enough effect; inconclusive = small, poorly fitted or top-dose-only effect, or another doubt; inactive = no such curve, though single readings can be large; an effect the other way counts as inactive or inconclusive.

SMILES	GALC G270D act	PMP22 txn	S16 F2sN tox	mTORC1 inh	NLuc sat counter	NLuc Km counter	FLuc ctr PMP22	S16 viab conf	PMP22 txn conf	others
Cc1cc(N2CCN(c3cccc(C(F)(F)F)c3)CC2)n2nc(-c3ccccc3C)nc2n1	i	16µM*	2%	-5%	?	-19%	-10%	-6%	?
CCc1ccc(Nc2nc3c(S(=O)(=O)c4cccc(Cl)c4)nnn3c3ccsc23)cc1	i	?	2%	2%	·	·	·	·	·
Cn1nnnc1SCCCNCc1ccccc1OCc1ccccc1Cl	i	13µM*	?	?	-1%	?	1%	-27%	?
O=C(CCCn1c(=O)c2sccc2n(Cc2ccc(Cl)cc2)c1=O)NCc1ccc2c(c1)OCO2	i	?	-1%	-15%	·	·	·	·	·
COc1ccc(OC)c(NC(=O)c2nc(SCc3ccccc3F)ncc2Cl)c1	i	-28%	0%	2%	·	·	·	·	·
COc1nnc(-c2ccc(N3CCCCC3)c(NC(=O)c3ccc(Cl)cc3)c2)c2ccccc12	i	15µM*	3%	0%	?	0%	4%	-8%	?
Cc1ccc(-c2c(C(=O)N3CCN(c4cccc(C)c4C)CC3)oc(=O)c3ccccc23)cc1	i	?	-1%	-5%	·	·	·	·	·
Cc1ccc(NS(=O)(=O)c2c(C)nc3sccn3c2=O)c(Cl)c1	i	-8%	-2%	0%	·	·	·	·	·
Cc1c(C(=O)OCCOc2ccccc2)[nH]c2c1C(=O)CC(c1ccccc1)C2 (stereo not given)	i	?	?	?	·	·	·	·	·
CCN(CC)CC(=O)Nc1c(C)cccc1C(=O)OC	i	·	·	·	·	·	·	·	·
CCN(CC)c1ccc(NC(=O)C2COc3ccc(OC)cc3C2)c(C)c1 (stereo not given)	i	12µM*	?	-14%	-8%	-2%	-3%	?	15µM*	PMP22 prot conf=?
CCOC(=O)c1cccc(NC(=O)c2cc3cc4cc(OC)ccc4nc3s2)c1	i	?	9%	-1%	·	·	·	·	·
N#CC1(c2ccc(F)cc2)CCC(=O)CC1	i	·	·	·	·	·	·	·	·
COC(=O)CS(=O)(=O)c1nc2ccccc2nc1N1CCCCC1	i	11µM*	?	?	?	?	-10%	29%	9.9µM*	PMP22 prot conf=?
COc1ccccc1C(=O)Nc1cccc(C(=O)OCc2cc(=O)n3nc(C)sc3n2)c1	i	0%	9%	0%	·	·	·	·	·
CCCCCOc1ccccc1CN1C(=O)C(=O)c2cc(C)ccc21	i	14µM*	0%	?	?	?	-1%	-6%	?
COc1ccc(C)cc1NC(=O)c1cc(S(=O)(=O)N2CCN(c3cccc(C)c3C)CC2)ccc1F	i	?	-10%	?	-2%	5%	-3%	-4%	7%
Cc1ccc(NC(=O)Cn2c(=O)n(Cc3ccc4c(c3)OCO4)c(=O)c3ccc(C(=O)NC4CCCCC4)cc32)c(C)c1	i	8.4µM*	4%	-9%	-1%	-3%	1%	-25%	?
CC(=O)c1cccc(NC(=O)CCS(=O)(=O)c2ccc(Br)s2)c1	i	-21%	-3%	-4%	·	·	·	·	·
CCn1c(CN2CCCCC2)nc2cc(NC(=O)COc3ccccc3C(C)(C)C)ccc21	i	14µM*	2%	-1%	-11%	2%	1%	1%	?
Cc1cc(Nc2ccc(F)cc2)nc(-n2nc(C)cc2C)n1	i	?	?	0%	?	-12%	-8%	?	16µM*
COc1cccc(C2CC(=O)Nc3cc4c(cc32)OCO4)c1OC(C)C (stereo not given)	i	?	14%	-21%	·	·	·	·	·
COc1ccccc1-c1cc(C(F)(F)F)nc(S(=O)(=O)CCCC(=O)Nc2cc(OC)c(OC)c(OC)c2)n1	i	0%	8%	0%	·	·	·	·	·
CC(=O)Nc1ccc(-c2nnc3n(CC(C)C)c(=O)c4ccccc4n23)cc1	i	?	-16%	-18%	?	0%	8%	-27%	-2%
O=S(=O)(c1ccc(Cl)cc1)c1nnn2c1nc(NCc1ccccc1)c1sccc12	i	?	22%	-11%	·	·	·	·	·
O=c1cc(-c2ccccc2)c2ccc3c(c2o1)CN(Cc1ccccc1)CO3	i	-14%	13%	6%	·	·	·	·	·
COCCCn1c(=N)c(C(=O)NC2CCCC2)cc2c(=O)n3cccc(C)c3nc21	25µM*	?	8%	-1%	-6%	1%	3%	20%	?
Cn1cc(S(=O)(=O)N2CCCC2)cc1C(=O)Nc1ccc(C(F)(F)F)cc1	i	-27%	-6%	-13%	·	·	·	·	·
CCc1ccccc1NC(=O)c1cc2c(Cl)nc3ccccc3c2s1	i	10µM*	16%	-1%	-17%	?	-1%	3%	5%
